Data as given in the supplement of paper PMC10981050.
Where “and” joins values, the source holds several entries; their conditions need not be identical. Identical values can stand only once. Counter-ions that a name gives are not always drawn.

What was measured:
Experiment in all cases: cell viability relative to vehicle control; higher = less cytotoxic
Settings in all cases: 10 µM
[1] = test system: K562
Summary of the method: (§1)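 Mutant clones made by CRISPR editing and their isogenic wild-type counterparts, from four leukaemia lines, were exposed to a single 10 µM dose of each library compound for 48 h. The supernatant was then removed and CellTiter-Glo luminescence was read. Viability was reported as percent of the on-plate vehicle control.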

[2] = test system: MARIMO
Summary of the method: as §1

[3] = test system: MOLM14
Summary of the method: as §1

[4] = test system: OCI-AML2
Summary of the method: as §1

SMILES	cell viability ([1]; SRSF2 genotype: SRSF2 P95H/wt)	cell viability ([1]; SRSF2 genotype: SRSF2 wt/wt) [%]	cell viability ([2]; SRSF2 genotype: SRSF2 P95H/wt) [%]	cell viability ([2]; SRSF2 genotype: SRSF2 wt/wt) [%]	cell viability ([3]; SRSF2 genotype: SRSF2 P95H/wt) [%]	cell viability ([3]; SRSF2 genotype: SRSF2 wt/wt) [%]	cell viability ([4]; SRSF2 genotype: P95H/wt) [%]	cell viability ([4]; SRSF2 genotype: wt/wt) [%]
CNCCCC12CCC(c3ccccc31)c1ccccc12 [Maprotiline hydrochloride]	76.7% and 74.8%	71.2	65.2	71.2	64.4	83.2	51.1	56.8
C=CCNC1=C2C[C@@H](C)C[C@H](OC)[C@H](O)[C@@H](C)/C=C(\C)[C@H](OC(N)=O)[C@@H](OC)/C=C\C=C(/C)C(=O)NC(=CC1=O)C2=O [17-AAG (Tanespimycin)]	20.1% and 29.1%	25	27.3	24.3	1.11	1.2	18.8	20.6
CNC[C@H](O)c1cccc(O)c1 [Phenylephrine hydrochloride]	103% and 114%	109	104	104	101	109	106	103
CC(C)=CCC[C@](C)(O[C@@H]1O[C@H](CO[C@@H]2OC[C@@H](O)[C@H](O)[C@H]2O)[C@@H](O)[C@H](O)[C@H]1O)[C@H]1CC[C@]2(C)[C@@H]1[C@H](O)C[C@@H]1[C@@]3(C)CC[C@H](O[C@@H]4O[C@H](CO)[C@@H](O)[C@H](O)[C@H]4O[C@@H]4O[C@H](CO)[C@@H](O)[C@H](O)[C@H]4O)C(C)(C)[C@@H]3CC[C@]12C [Ginsenoside Rb3]	101% and 96.7%	108	103	103	109	102	101	101
COc1ccc(CC(=O)Nc2nc3c(s2)CCc2ccccc2-3)cc1OC	70.4% and 68.1%	68.3	45.1	26.8	65.1	76.5	27.9	34.9
O=C1c2c(O)ccc(O)c2C(=O)c2c(NCCNCCO)ccc(NCCNCCO)c21 [Mitoxantrone 2HCl]	3.59% and 6.17%	3.76	4.5	1.79	0.19	0.15	0.48	7.36
O=C1CN2Cc3c(ccc(Cl)c3Cl)N=C2N1 [Anagrelide hydrochloride]	94.6% and 89.8%	108	84.1	96.4	83.4	93.4	101	110
Cc1ccc2nc(CN(CCN(Cc3nc4ccc(C)cc4[nH]3)Cc3nc4ccc(C)cc4[nH]3)Cc3nc4ccc(C)cc4[nH]3)[nH]c2c1	1.04% and 0.84%	1.19	0.68	0.61	0.58	0.53	0.47	0.63
COc1cc2ncnc(Nc3ccc(Cl)cc3F)c2cc1OC	87.2% and 95.4%	82.8	91.9	103	86.7	96.1	92.9	92.1
Nc1ccc(C(=O)O)c(O)c1 [Sodium 4-Aminosalicylate]	89.6% and 88.1%	81.3	85.7	92.5	88.7	88.1	86.3	97.5
OC(Cn1cncn1)(Cn1cncn1)c1ccc(F)cc1F [Fluconazole]	112% and 99.8%	101	98	107	103	101	96.9	95.7
CC(=O)OCC1=C(C(=O)O)N2C(=O)[C@@H](NC(=O)CSc3ccncc3)[C@H]2SC1 [cephapirin sodium]	102% and 105%	105	106	107	99.5	105	117	101
CC(=O)OCC(=O)[C@@]1(O)[C@H](C)C[C@H]2[C@@H]3CCC4=CC(=O)C=C[C@]4(C)[C@@]3(F)[C@@H](O)C[C@@]21C [Dexamethasone acetate]	105% and 106%	106	105	104	103	95.5	106	109
Cc1[nH]nc(C(F)(F)F)c1Cc1sc2c(c1C(=O)N1C[C@](C)(O)CO1)c(=O)n(C)c(=O)n2C(C)C	40% and 62.9%	61.3	90.5	103	92.8	89.3	99.7	99.9
C=C1C[C@@]23CC[C@H]4[C@@](C)(CCC[C@@]4(C)C(=O)O)[C@@H]2CC[C@@H]1C3 [Kaurenoic acid]	105% and 103%	107	105	101	112	103	104	106
CC(=O)OCC1=C(C(=O)O)N2C(=O)C(NC(=O)CSC(=NC(C)C)NC(C)C)C2SC1 (stereo not drawn) [Cefathiamidine]	103% and 98.2%	103	103	110	96.1	104	102	113
Cc1cc(O)c(-c2ccc([C@@H](C)CN)cc2)c2c1[nH]c(=O)c1sccc12 [OTS514 hydrochloride]	19.6% and 29.6%	21.7	3.37	1.35	0.27	0.16	0.39	8.87
CC12CCC(CC1=O)C2(C)C (stereo not drawn) [(+)-Camphor]	94.2% and 102%	101	96.2	99.9	99.3	99.8	103	92.2

SMILES	cell viability ([1]; SRSF2 genotype: SRSF2 P95H/wt)	cell viability ([1]; SRSF2 genotype: SRSF2 wt/wt) [%]	cell viability ([2]; SRSF2 genotype: SRSF2 P95H/wt) [%]	cell viability ([2]; SRSF2 genotype: SRSF2 wt/wt) [%]	cell viability ([3]; SRSF2 genotype: SRSF2 P95H/wt) [%]	cell viability ([3]; SRSF2 genotype: SRSF2 wt/wt) [%]	cell viability ([4]; SRSF2 genotype: P95H/wt) [%]	cell viability ([4]; SRSF2 genotype: wt/wt) [%]
CC1(C)CC(=O)c2c(C(F)(F)F)nn(-c3ccc(C(N)=O)c(N[C@H]4CC[C@H](OC(=O)CN)CC4)c3)c2C1	21.8% and 27.1%	25.3	29.4	24.4	2.89	4.44	14.6	22.1
C/C=C(/C)C(=O)OC(=O)/C(C)=C\C [Angelic anhydride]	98.7% and 106%	113	101	101	103	107	102	100
OC(CNCC(O)C1CCc2cc(F)ccc2O1)C1CCc2cc(F)ccc2O1 (stereo not drawn) [Nebivolol HCl]	61.4% and 73%	80.7	60.4	60.5	58.6	62.5	50.6	61.5
Nc1nc2c(ncn2[C@@H]2O[C@H](CO)[C@@H](O)[C@H]2O)c(=O)[nH]1 [Guanosine]	87.3% and 93.1%	93.2	88.2	103	92.5	99.8	103	97.5
N#CSc1cc(SC#N)c(N)nc1N	8.53% and 15.5%	33.9	4.65	1.5	3.35	0.44	0.31	0.95
CC[C@H](c1ccc(O)cc1)[C@@H](CC)c1ccc(O)cc1 [Hexestrol (Bibenzyl)]	96.8% and 102%	96.9	94.6	101	99.7	103	100	91.9
CN1CCN(c2ccc(Nc3cc(-c4cccc(-n5ccc6cc(C7CC7)cc(F)c6c5=O)c4CO)cn(C)c3=O)nc2)CC1	15.9% and 12.5%	29.8	18.2	0.49	0.81	1.57	2.87	4.49
CCCCC1C(=O)N(c2ccccc2)N(c2ccccc2)C1=O [Phenylbutazone (Butazolidin, Butatron)]	98.1% and 102%	94.9	97.2	102	98	99.9	106	107
COc1ccc(NC(=O)c2ccc(C(=N)N(C)C)cc2)c(C(=O)Nc2ccc(Cl)cn2)c1 [Betrixaban]	89.2% and 82.7%	86.6	82.8	90.1	95.6	96.2	85.8	74.6
C=C[C@@H]1C[C@]1(NC(=O)[C@@H]1C[C@@H]2CN1C(=O)[C@H](C(C)(C)C)NC(=O)O[C@@H]1C[C@H]1CCCCCc1nc3ccc(OC)cc3nc1O2)C(=O)NS(=O)(=O)C1CC1 [Grazoprevir]	96.2% and 101%	93.4	115	123	111	105	116	115
CO/N=C(\C(=O)N[C@@H]1C(=O)N2C(C(=O)[O-])=C(C[n+]3cccc4c3CCC4)CS[C@H]12)c1csc(N)n1 [Cefpirome sulfate]	100% and 107%	106	94.2	108	103	103	101	104
O=C1C[C@@H](c2ccc(O[C@@H]3O[C@H](CO)[C@@H](O)[C@H](O)[C@H]3O)cc2)Oc2cc(O)ccc21 [Liquiritin]	92.3% and 81.1%	83.8	83.3	90.1	86.4	89	96.5	91.4
CC1(C)OC[C@@H](COC(=O)CCc2ccc(OC[C@@H](O)CNCCNC(=O)N3CCOCC3)cc2)O1 [Landiolol hydrochloride]	93.9% and 87.6%	101	97.6	92.6	97.6	98.2	98.3	102
O=C(O)CNC(=O)c1nc(Cl)c2ccccc2c1O	84.7% and 85.9%	81.2	80.5	91.2	80.2	89.1	95.8	89.8
OC(c1cc(-c2ccc(Cl)cc2)nc2ccccc12)C1CCCCN1 (stereo not drawn) [Vacquinol-1]	0.22% and 0.74%	0.11	0.1	0.17	0.03	0.14	0.05	0.39
Cc1ncc(CO)c(CO)c1O [Pyridoxine hydrochloride]	104% and 103%	111	104	112	105	110	104	96.7
CC(C)[C@H](N)C(=O)OCCOCn1cnc2c(=O)nc(N)[nH]c21 [Valaciclovir HCl]	100% and 99%	102	101	111	101	101	98.7	112
N#CCC1(n2cc(-c3ncnc4[nH]ccc34)cn2)CN(C2CCN(C(=O)c3ccnc(C(F)(F)F)c3F)CC2)C1	99.3% and 104%	107	97.5	101	97.6	102	108	110
